Only some compounds are listed: those with a hit (about 1.3% of all), similar ones and a draw of the others.
PfHsp40 rescue: rescue of PfHsp40-mediated yeast toxicity; S. cerevisiae expressing PfHsp40, growth rescue, ATP luminescence; growth rescue, % at 12.5 µM; actives 0.68% (n = 340,000); in the data active = growth rescue above about 28%, passing the limit was not always enough;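 note: yeast W303a lacking pdr1 and pdr3 grown in galactose medium; growth measured after three days at 30 °C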
TcdB inh: TcdB glycohydrolase inhibition; P18177; TcdB glycohydrolase enzymatic assay, plate reader; inhibition, % at 9.99 µM; actives 0.24% (n = 350,000); in the data active = inhibition above about 10%
Target sequence (P18177 whole entry, looked up): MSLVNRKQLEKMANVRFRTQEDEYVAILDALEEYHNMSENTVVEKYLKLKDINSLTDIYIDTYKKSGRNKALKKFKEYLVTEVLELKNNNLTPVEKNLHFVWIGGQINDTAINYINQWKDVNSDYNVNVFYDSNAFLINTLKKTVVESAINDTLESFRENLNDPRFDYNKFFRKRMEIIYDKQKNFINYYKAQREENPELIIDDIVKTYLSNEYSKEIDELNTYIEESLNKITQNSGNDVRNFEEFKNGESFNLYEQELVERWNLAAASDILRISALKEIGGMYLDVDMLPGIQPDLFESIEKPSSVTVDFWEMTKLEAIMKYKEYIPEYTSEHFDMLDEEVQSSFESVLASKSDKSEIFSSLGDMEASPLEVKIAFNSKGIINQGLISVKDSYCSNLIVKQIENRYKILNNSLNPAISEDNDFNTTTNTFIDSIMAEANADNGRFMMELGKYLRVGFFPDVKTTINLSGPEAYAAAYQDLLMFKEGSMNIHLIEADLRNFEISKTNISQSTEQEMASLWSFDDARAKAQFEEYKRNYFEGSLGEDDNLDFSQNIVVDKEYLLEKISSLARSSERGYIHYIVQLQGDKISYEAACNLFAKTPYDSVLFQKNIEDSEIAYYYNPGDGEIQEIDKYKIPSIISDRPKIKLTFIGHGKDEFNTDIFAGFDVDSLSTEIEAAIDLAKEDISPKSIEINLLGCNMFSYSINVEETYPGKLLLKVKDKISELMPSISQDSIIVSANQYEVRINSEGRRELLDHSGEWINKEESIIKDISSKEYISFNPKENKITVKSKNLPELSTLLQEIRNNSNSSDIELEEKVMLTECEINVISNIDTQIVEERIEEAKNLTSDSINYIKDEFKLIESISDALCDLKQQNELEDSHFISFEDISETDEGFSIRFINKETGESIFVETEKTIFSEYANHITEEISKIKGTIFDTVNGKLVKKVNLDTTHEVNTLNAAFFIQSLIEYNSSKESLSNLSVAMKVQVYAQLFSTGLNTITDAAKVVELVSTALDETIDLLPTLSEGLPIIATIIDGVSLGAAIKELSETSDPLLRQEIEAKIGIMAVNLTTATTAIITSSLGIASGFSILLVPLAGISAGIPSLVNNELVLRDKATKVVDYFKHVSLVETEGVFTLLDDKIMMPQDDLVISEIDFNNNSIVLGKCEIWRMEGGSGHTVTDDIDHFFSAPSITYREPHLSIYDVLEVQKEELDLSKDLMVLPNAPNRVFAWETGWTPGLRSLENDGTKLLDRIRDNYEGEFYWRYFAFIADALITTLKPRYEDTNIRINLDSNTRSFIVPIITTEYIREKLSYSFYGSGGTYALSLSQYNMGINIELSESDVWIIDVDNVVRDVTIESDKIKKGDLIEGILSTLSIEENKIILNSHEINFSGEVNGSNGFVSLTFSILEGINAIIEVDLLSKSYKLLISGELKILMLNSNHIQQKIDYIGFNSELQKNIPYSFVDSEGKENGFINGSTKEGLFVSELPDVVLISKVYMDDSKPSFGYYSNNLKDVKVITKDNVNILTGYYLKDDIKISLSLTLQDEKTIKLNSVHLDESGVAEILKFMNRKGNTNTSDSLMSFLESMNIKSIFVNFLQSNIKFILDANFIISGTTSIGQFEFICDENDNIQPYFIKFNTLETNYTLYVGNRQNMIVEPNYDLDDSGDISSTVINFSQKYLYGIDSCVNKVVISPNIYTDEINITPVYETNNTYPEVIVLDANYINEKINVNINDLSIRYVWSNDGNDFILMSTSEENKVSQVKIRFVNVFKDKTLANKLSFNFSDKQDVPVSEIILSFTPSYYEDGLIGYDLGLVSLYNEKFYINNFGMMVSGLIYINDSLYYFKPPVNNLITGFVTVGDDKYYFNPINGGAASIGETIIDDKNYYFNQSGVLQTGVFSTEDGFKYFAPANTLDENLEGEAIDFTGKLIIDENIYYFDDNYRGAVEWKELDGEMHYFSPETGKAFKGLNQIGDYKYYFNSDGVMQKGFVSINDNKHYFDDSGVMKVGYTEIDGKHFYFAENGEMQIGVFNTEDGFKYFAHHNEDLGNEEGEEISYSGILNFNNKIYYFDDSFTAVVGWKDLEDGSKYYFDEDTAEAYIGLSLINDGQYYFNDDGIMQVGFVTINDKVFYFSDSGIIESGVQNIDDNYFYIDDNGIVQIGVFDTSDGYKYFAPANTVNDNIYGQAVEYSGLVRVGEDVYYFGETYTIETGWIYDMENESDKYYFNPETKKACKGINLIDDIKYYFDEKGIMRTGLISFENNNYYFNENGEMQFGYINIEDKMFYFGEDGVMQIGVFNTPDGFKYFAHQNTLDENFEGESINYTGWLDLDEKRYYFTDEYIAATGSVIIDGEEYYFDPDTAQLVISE
MazEF act: activators of E. coli MazEF toxin-antitoxin RNase. P0AE70. FAM/BHQ RNA-DNA oligo cleavage fluorescence, 5 h. activation, % at 20 µM. actives 0.32% (n = 350,000). AID 504720; in the data active = activation above about 50%
Mtb hypoxia rep: inhibitors of hypoxia-regulated fluorescent reporter in Mycobacterium tuberculosis. M. tuberculosis hypoxia-regulated fluorescent reporter, fluorescence. fluorescence inhibition, % (test concentration not listed). actives 0.1% (n = 300,000); in the data active = fluorescence inhibition mostly above about 23%, no sharp cut-off; inactive = mostly below about 17%
RN4220 kill: S. aureus RN4220 growth inhibition; AID 1259311; actives 0.33% (n = 330,000); OD600, 16 h; inhibition, % (no concentration beside the values); in the data active = inhibition above about 85%
Sa ugtP lethal: growth inhibition of S. aureus ugtP deletion strain. S. aureus RN4220 ugtP deletion, OD600 growth, 16 h. growth inhibition, % (test concentration not listed). AID 1259309. actives 0.54% (n = 330,000); in the data active = growth inhibition above about 68%
Numbers stand for hits; i = inactive; nt = no result shown; + = active, no number.

SMILES	PfHsp40 rescue	TcdB inh	MazEF act	Mtb hypoxia rep	RN4220 kill	Sa ugtP lethal
CC1CCc2c(N3CCC(O)CC3)c(F)cc3c(=O)c(C(=O)O)cn1c23 (configuration not stated)	i	i	i	nt	99	99
O=C(CN1CC(c2ccccc2)CC1=O)NN=Cc1cc(Br)ccc1O (configuration not stated)	nt	nt	nt	i	i	i
O=C(NCc1nc(-c2ccc(C(F)(F)F)cc2)no1)Nc1cc(Cl)cc(Cl)c1	i	i	i	i	100	100
O=C1c2ccccc2C(=O)c2c(Nc3ccc(CCO)cc3)ccc(O)c21	i	i	i	nt	nt	nt
O=C(NCCC1CCCC1)C1CCC(=O)N(CCCN2CCCC2=O)C1 (configuration not stated)	i	i	i	i	i	i
CC(N)C(=O)NC(C(=O)N1CCCC1C(=O)NC(c1ccccc1)c1ccccc1)C(C)C (configuration not stated)	i	11	i	i	i	i
CC(=O)Nc1ccc2c(c1)Cc1cc(N3C(=O)C=CC3=O)ccc1-2	668	i	i	i	i	i
C=CCC1CCCC(=NNS(=O)(=O)c2ccc(C)cc2)C1 (configuration not stated)	nt	nt	nt	i	i	i
C=CCN(CC=C)C(=S)NC(=O)c1ccc(OC)c(Br)c1	55.6	nt	i	i	i	i
C[C@@H]1CCCCO[C@H](CN(C)C(=O)C2CCCCC2)[C@@H](C)CN([C@H](C)CO)C(=O)c2cc(NC(=O)Nc3ccc(F)cc3)ccc2O1	nt	i	nt	nt	nt	nt
COc1cccc(Nc2nc(-c3ccccc3O)nc3ccccc23)c1	i	i	75	i	i	i
Cc1cc(-c2ccco2)c(C#N)c2nc3ccccc3n12	i	nt	+	nt	i	i
CO[C@@H]1CN(C)C(=O)c2cc(NS(=O)(=O)CC(F)(F)F)ccc2OC[C@@H](C)N(Cc2ccccn2)C[C@@H]1C	nt	i	nt	nt	nt	nt
COc1ccc(C(=O)COC(=O)c2ccc(OC)c(OC)c2)cc1OC	i	42	i	nt	i	i
CC(=O)c1c(C)[nH]c(C(=O)Nc2nc(-c3ccc(Cl)cc3)cs2)c1C	i	nt	i	i	i	90.3
Cc1ccc(Oc2cc([N+](=O)[O-])cc3c2C(=O)Nc2ccccc2O3)cc1	i	nt	i	i	97	91
Cc1ccc(/C=N/c2sc3c(c2C#N)CCC3)s1	43	nt	i	nt	nt	nt
C[C@@H]1CN([C@@H](C)CO)C(=O)c2cc(C#CCN(C)C)cnc2O[C@H]1CN(C)Cc1ccc(-c2ccccc2)cc1	nt	i	nt	nt	nt	nt
CCCCCCCSc1nsc(N)n1	i	nt	i	i	i	89
C[C@H](CO)N1C[C@H](C)[C@@H](CN(C)S(=O)(=O)c2cccs2)Oc2ccc(NC(=O)CCN3CCOCC3)cc2CC1=O	nt	i	nt	nt	nt	nt
O=c1[nH]c(-c2ccccn2)nc(C(F)(F)F)c1Br	133	i	i	i	i	i
CN1CCN(C(=O)C[C@H]2CC[C@@H](NC(=O)Nc3ccccc3F)[C@@H](CO)O2)CC1	nt	i	nt	nt	nt	nt
Cc1ccc(O)c(C(=O)CC(=O)c2ccc(Cl)cc2)c1	i	i	i	i	100	101
COCC(=O)N1[C@H](CO)[C@H]2c3ccccc3N(C(=O)c3cccc(OC)c3)C[C@H]21	nt	i	nt	nt	nt	nt
Oc1ccc(/C=N/N(Cc2ccccc2)c2ccccc2)c(O)c1O	42	i	i	nt	nt	nt
SMILES	PfHsp40 rescue	TcdB inh	MazEF act	Mtb hypoxia rep	RN4220 kill	Sa ugtP lethal
C[C@@H]1CN([C@@H](C)CO)C(=O)c2cc(-c3cncnc3)cnc2O[C@@H]1CN(C)C(=O)Cc1ccccc1	nt	i	nt	nt	nt	nt
Cc1ccc2ccc(C3C(=O)c4ccccc4C3=O)nc2c1	i	i	85	i	i	i
CC(C)CC(=O)NC(=S)Nc1ccc(NC(=O)c2ccco2)cc1	i	i	i	nt	i	89
CN(C)c1ccc(N=Cc2nc(-c3ccccc3)oc2OC(=O)c2ccccc2)cc1	i	nt	354	i	i	i
C[C@H](CO)N1C[C@H](C)[C@@H](CN(C)C(=O)NC2CCCCC2)OCCCC[C@H](C)Oc2ccc(NC(=O)Nc3cccc4ccccc34)cc2C1=O	nt	i	nt	nt	nt	nt
O=C1Nc2ccccc2Nc2ccc([N+](=O)[O-])cc21	i	i	i	i	i	i
O=C(Nc1ccc(Cl)cc1)NC1CCCCC1Cc1ccco1 (configuration not stated)	226.5	nt	i	i	i	i
O=C1NCCCc2c1oc1ccc(O)cc21	i	nt	i	i	i	i
NC(=NOC(=O)c1cccc(Cl)c1)c1ccncc1	nt	nt	nt	i	i	i
O=C(NNC(=O)c1cc2ccccc2cc1O)NC1CCCCC1	60	i	i	i	i	i
O=C(Cc1ccncc1)NCC[C@@H]1CC[C@@H](NC(=O)Nc2ccc(F)cc2)[C@@H](CO)O1	nt	i	nt	nt	nt	nt
COc1ccc(C(=O)NNC2=Nc3cccc4cccc2c34)cc1	i	i	50	i	i	i
COc1ccc(C(=O)NC(=S)NNC(=O)c2ccc(O)cc2)cc1[N+](=O)[O-]	51.8	i	i	i	i	i
O=C(C1=C(O)/C(=C/c2ccc(O)cc2)CCC1)C(F)(F)F	i	nt	i	nt	i	i
C[C@@H]1CCCCO[C@@H](CN(C)C(=O)NC2CCCCC2)[C@@H](C)CN([C@H](C)CO)C(=O)c2cc(NS(=O)(=O)c3ccccc3)ccc2O1	nt	i	nt	nt	nt	nt
Cc1cc(C=c2sc3nc4ccccc4n3c2=O)c(C)n1-c1ccccn1	nt	nt	nt	i	i	i
Cn1cc(C(=O)NN=Cc2c(O)ccc3ccccc23)ccc1=O	nt	nt	nt	i	i	i
Cc1ccc(S(=O)(=O)N=C2NC(=O)C(=Cc3cccnc3)S2)cc1	nt	nt	nt	i	i	i
Cc1cnc(C(=O)OCC(=O)Nc2cc(Cl)cc(Cl)c2)cn1	i	i	i	i	i	i
Cc1ccccc1S(=O)(=O)N1CC(=O)N2[C@H](CO)[C@@H](c3ccc(C#Cc4ccccc4)cc3)[C@@H]2C1	nt	i	nt	nt	nt	nt
CCCNC(=O)C1CC(=O)N(c2ccc(OCC)cc2)C1 (configuration not stated)	i	11.1	i	i	i	i
CCOC(=O)C1C(=O)CC(C)(O)C(C(=O)OCC)C1c1cccc(OC(F)(F)C(F)F)c1 (configuration not stated)	i	nt	i	i	i	i
CC(C)C#Cc1ccc([C@@H]2[C@@H](CO)N(C(=O)C3CC3)[C@H]2C#N)cc1	nt	i	nt	nt	nt	nt
O=C(Oc1c(CN2CCOCC2)cc(Cl)c2cccnc12)c1cccs1	i	i	i	i	i	i
C[C@H]1CN([C@@H](C)CO)S(=O)(=O)c2ccc(-c3cccc(C#N)c3)cc2O[C@H]1CN(C)C(=O)c1ccncc1	nt	i	nt	nt	nt	nt
Cc1cc(C(=O)COC(=O)Cc2n[nH]c(=O)c3ccccc23)c(C)n1-c1cccc(C(F)(F)F)c1	96	nt	i	i	i	i
CCCc1cc(NCCCO)n2c(nc3ccccc32)c1C#N	nt	i	i	i	i	i
O=C1C=C(Nc2ccc(F)cc2)c2ccccc2C1=O	i	i	i	nt	i	i
CC(C)(C)NC(=O)c1nn2c(C(F)(F)F)cc(-c3ccccc3)nc2c1Br	i	i	i	i	i	i

Screening results (PubChem)
